DT40 TDP1 CPT: qHTS for Inhibitors of human tyrosyl-DNA phosphodiesterase 1 (TDP1): qHTS in cells in presence of CPT; chicken DT40 Tdp1-/-;hTDP1 cells + 20 nM CPT, ATP luminescence, 48 h; Potency, µM (titrated, usually from 46.2 µM), most hits filed as inhibitors; hit rate 12% among 420,000; further: nearly all actives have a fitted effect of over 55% in size
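Chicken DT40 Tdp1-/- cells stably complemented with human TDP1 were seeded at 400 cells/well in medium containing 20 nM camptothecin, exposed to pin-transferred compounds, and grown at 37 °C for at least 48 hr. Viability was read as ATP luminescence.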
IL-1B inflam inh: qHTS for Inhibitors of Inflammasome Signaling: IL-1-beta AlphaLISA Primary Screen; THP-1 LPS/ATP IL-1B secretion, AlphaLISA, 16 h; active compounds read low; activity change, % at 57.5 µM; hit rate 4.7% among 360,000; AID 743279, 2014; in the data active means activity change below about -50%; inconclusive means mostly about -30% to -49%
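THP-1 cells pretreated 1 hr with compounds (up to 57.5 uM final), then stimulated with LPS (250 ng/mL final) plus ATP (1.25 mM final); secreted IL-1B measured by AlphaLISA after 16 hr, decreased signal indicating inhibition.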
uPA surface inh: qHTS for Inhibitors of Cell Surface uPA Generation | cell surface uPA generation assay, qHTS | Potency, µM (doses to about 38.3 µM), most hits filed as inhibitors | hit rate 0.31% among 330,000 | AID 540303, 2011; active means well fitted inhibition curve with a large enough effect; inconclusive means small, poorly fitted or top-dose-only effect; inactive means no such curve, though single readings can be large or run the other way; tested in mouse RAW 264.7 cells; further: nearly all actives have a fitted effect of over 55% in size
HT1080 IDH1KD tx: qHTS for induction of synthetic lethality in tumor cells producing 2HG: qHTS for the HT-1080-IDH1KD cell line | HT-1080 IDH1 knockdown viability, ATP luminescence, 48 h | Potency, µM (titrated, usually from 46.1 µM), most hits filed as cytotoxic | hit rate 2% among 360,000 | AID 686971, 2013
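Assay cells: HT-1080 with IDH1 knockdown, 750 per well, RPMI/5% FBS. Exposure: 48 h at 37 °C following 2 h pre-incubation. Read: CellTiter-Glo luminescence; fitted concentration-response, curve class assigned.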
TDP1 cell noCPT: qHTS for Inhibitors of human tyrosyl-DNA phosphodiesterase 1 (TDP1): qHTS in cells in absence of CPT; DT40 Tdp1-/- hTDP1 cells, no CPT, ATP luminescence, 48 h; Potency, µM (doses to about 46.2 µM), hits mostly inhibitors; hit rate 15% among 420,000; AID 686978, 2013; further: nearly all actives have a fitted effect of over 55% in size
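Camptothecin absent (DMSO only). Human TDP1-complemented DT40 knockout cells, 400 cells/well, 37 °C for minimum 48 hr; ATP measured via CellTiter-Glo, 30 min dark incubation, luminescence.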
HT1080-NT tox: qHTS for induction of synthetic lethality in tumor cells producing 2HG: qHTS for the HT-1080-NT fibrosarcoma cell line | HT-1080-NT fibrosarcoma viability, CellTiter-Glo ATP luminescence, 48 h | hit rate 1.6% among 360,000 | Potency, µM (titrated, usually from 46.1 µM), hits mostly cytotoxic;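 further: NT is the 2HG producing partner of a matched IDH1 knockdown line; nearly all actives have a fitted effect of over 55% in size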
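Read-out is CellTiter-Glo luminescence after 10 minutes at room temperature, following 48 hours' compound treatment of HT-1080-NT cells (750 cells/well, RPMI, 5% FBS, 37 degrees C).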
Large screens that a line does not name were inactive. Hits are enriched below; roughly 19% of the tested compounds scored in any of these assays. Unless noted, the call rests on the fitted dose curve; in most records, active means well fitted curve in the direction sought with a large enough effect; inconclusive means small, poorly fitted or top-dose-only effect, or another doubt; inactive means no such curve, though single readings can be large; an effect the other way counts as inactive or inconclusive.

COc1cc(CNCCc2ccc(F)cc2)ccc1OCc1ccc(Cl)nc1	DT40 TDP1 CPT 18µM, IL-1B inflam inh -56, HT1080 IDH1KD tx inconclusive, TDP1 cell noCPT 21µM, HT1080-NT tox inconclusive
CC[C@@H]1CC=C[C@H]2[C@H]1C(=O)N(Cc1ccccc1)[C@H]2c1ccc(C(F)(F)F)cc1	DT40 TDP1 CPT 14.6µM, TDP1 cell noCPT inconclusive
COCCN1C(=O)c2ccccc2C1c1nnnn1Cc1ccccc1 (configuration not stated)	none (no result: uPA surface inh)
Cc1ccc(N=Cc2c(C)[nH]n(-c3nc4ccccc4[nH]3)c2=O)cc1	DT40 TDP1 CPT 3.26µM, HT1080 IDH1KD tx 3.26µM, TDP1 cell noCPT 4.11µM, HT1080-NT tox 2.91µM
CN(CC(=O)N1CCN(Cc2ccccc2)CC1)C(=O)Cc1cccc2ccccc12	DT40 TDP1 CPT 13µM, TDP1 cell noCPT 13µM
CCOC(=O)C1CCCN(C(=O)c2ccc(OC)cc2)CC1 (configuration not stated)	HT1080 IDH1KD tx inconclusive (no result: uPA surface inh)
CN(C)CCNc1ncnc2c1ncn2[C@H]1CN(Cc2ccccc2)C[C@@H](CO)O1	DT40 TDP1 CPT inconclusive, HT1080-NT tox inconclusive (no result: uPA surface inh)
O=C(c1ccc(-n2cncn2)c([N+](=O)[O-])c1)N1CCN(S(=O)(=O)c2ccccc2F)CC1	TDP1 cell noCPT inconclusive
COc1ccc(/C=C/C(=O)NC(=S)NNC(=O)c2ccco2)cc1OC	DT40 TDP1 CPT inconclusive, TDP1 cell noCPT 23µM
CCOC(=O)C(=CNc1ccc(OC)cc1[N+](=O)[O-])C(=O)OCC	DT40 TDP1 CPT 16µM, TDP1 cell noCPT 12µM
N/C(=N\N=C/c1ccc(Br)cc1)N/N=C\c1ccc(Br)cc1	DT40 TDP1 CPT inconclusive, IL-1B inflam inh -64.1, HT1080 IDH1KD tx inconclusive, TDP1 cell noCPT inconclusive, HT1080-NT tox inconclusive
CC1CCN(S(=O)(=O)c2ccc(NC(=O)CN3CCCCCC3)cc2)CC1	DT40 TDP1 CPT inconclusive, IL-1B inflam inh -50, HT1080 IDH1KD tx inconclusive, TDP1 cell noCPT inconclusive
COc1cc(OC)c(N(C)C(=O)Cn2ncc3c(=O)oc4ccccc4c32)cc1Cl	none (no result: IL-1B inflam inh, uPA surface inh, HT1080 IDH1KD tx, HT1080-NT tox)
Cc1ccc(-c2nnc(NC(=O)c3ccco3)o2)c(C)c1	TDP1 cell noCPT inconclusive, HT1080-NT tox inconclusive
O=C1c2ccccc2S(=O)(=O)c2cc(N3CCC(C(=O)N4CCCCC4)CC3)ccc21	DT40 TDP1 CPT 21µM, TDP1 cell noCPT 18µM
CCC(=O)Nc1cccc(C(=O)/C=C/c2ccccc2)c1	DT40 TDP1 CPT 4.1µM, IL-1B inflam inh -117, HT1080 IDH1KD tx inconclusive, TDP1 cell noCPT 5.2µM, HT1080-NT tox inconclusive
Cc1ccc(NC(=O)CN2C(=O)CC(c3ccc(C)c(C)c3)=Nc3ccccc32)cc1	DT40 TDP1 CPT 21µM, TDP1 cell noCPT 18µM (no result: IL-1B inflam inh, uPA surface inh, HT1080 IDH1KD tx, HT1080-NT tox)
Cc1cc2c(cc1C)NC(CC(=O)Nc1ccccc1)C(=O)N2 (configuration not stated)	DT40 TDP1 CPT 16µM, TDP1 cell noCPT 26µM (no result: IL-1B inflam inh, uPA surface inh, HT1080 IDH1KD tx, HT1080-NT tox)
CC(C(=O)NCC(=O)Nc1ccc(F)c(F)c1F)N1CCN(c2ccc(O)cc2)CC1 (configuration not stated)	DT40 TDP1 CPT inconclusive, uPA surface inh inconclusive, HT1080 IDH1KD tx inconclusive, TDP1 cell noCPT 15µM, HT1080-NT tox inconclusive
Clc1ccccc1OCCNc1nc(NCC2CC2)nc2ccsc12	DT40 TDP1 CPT 16.4µM, HT1080 IDH1KD tx 18.4µM, TDP1 cell noCPT 8.2µM, HT1080-NT tox inconclusive (no result: uPA surface inh)
CCc1ccc2[nH]c(=O)c(CN(CCCN3CCOCC3)C(=O)Nc3ccccc3)cc2c1	DT40 TDP1 CPT 23µM, HT1080 IDH1KD tx inconclusive, TDP1 cell noCPT 21µM, HT1080-NT tox inconclusive
O=C(Nc1nc(OCC(F)(F)F)cnc1/C=C\c1ccccc1)c1ccccc1	TDP1 cell noCPT inconclusive (no result: uPA surface inh)
Cc1ccc2cc(CN(C(=O)c3ccco3)c3cccc(C)c3C)c(=O)[nH]c2c1	TDP1 cell noCPT inconclusive
O=C(CNC(=O)c1ccco1)OCC(=O)c1cccc2ccccc12	DT40 TDP1 CPT 16µM, TDP1 cell noCPT inconclusive
COc1ccc(OC)c(S(=O)(=O)Oc2ccc(N)c3ccccc23)c1	DT40 TDP1 CPT inconclusive, TDP1 cell noCPT 23.1µM
CC1(C)O[C@H]2[C@@H](O1)[C@@H](C(=O)Nc1ccc(F)c(F)c1)O[C@@H]1OC(C)(C)O[C@@H]12	none (no result: IL-1B inflam inh, uPA surface inh, HT1080 IDH1KD tx, HT1080-NT tox)
O=S(=O)(NCC(c1cccnc1)N1CCN(c2ccccc2F)CC1)c1cccs1 (configuration not stated)	DT40 TDP1 CPT 14.6µM, TDP1 cell noCPT inconclusive
CCCCC1=CC2=CC(=O)C(C)(OC(=O)CC)C(=O)C2=CN1Cc1ccco1 (configuration not stated)	DT40 TDP1 CPT inconclusive
CC(C)(C)CNc1cc(N2CCCC2)ccc1[N+](=O)[O-]	none (no result: uPA surface inh)
Cn1c(=O)n(C)c2cc([N+](=O)[O-])c(N3CCN(C(=O)c4ccccc4Cl)CC3)cc21	DT40 TDP1 CPT 21µM, IL-1B inflam inh inconclusive, TDP1 cell noCPT 16µM, HT1080-NT tox inconclusive
O=C(NC1CCCCC1)C(c1ccncc1)N(Cc1ccccc1)C(=O)c1ccc(-c2ccccc2)[nH]1 (configuration not stated)	DT40 TDP1 CPT 16.4µM, HT1080 IDH1KD tx inconclusive, TDP1 cell noCPT inconclusive, HT1080-NT tox inconclusive
Cc1ccc(C(=O)NCC(=O)OCC(=O)c2cccc3ccccc23)cc1	DT40 TDP1 CPT inconclusive (no result: IL-1B inflam inh, uPA surface inh, HT1080 IDH1KD tx, HT1080-NT tox)
O=C(NC1CCCCC1)C(c1ccccc1)N(Cc1ccco1)C(=O)Cn1cnc2ccccc21 (configuration not stated)	DT40 TDP1 CPT 23µM, TDP1 cell noCPT 23µM
CCOC(=O)C(=CNc1ccc(C(F)(F)F)cc1)C(=O)OCC	none
Clc1ccc(-c2nc3ccc(Br)cn3c2Cc2cccc(Cl)c2)cc1	DT40 TDP1 CPT inconclusive, HT1080 IDH1KD tx 14.6µM, TDP1 cell noCPT inconclusive, HT1080-NT tox inconclusive (no result: uPA surface inh)
CCc1ccc([C@@H]2CC=C(C(=O)O)[C@H](c3ccc(C)cc3)N2S(=O)(=O)c2ccc(C)cc2)cc1	none
CC1CCN(S(=O)(=O)c2ccc(NC(=O)Cn3nnc(-c4ccccc4F)n3)cc2)CC1	HT1080 IDH1KD tx inconclusive, TDP1 cell noCPT inconclusive, HT1080-NT tox 20µM
COc1ccccc1C(=O)NCc1nc2cccnc2n1Cc1ccc(F)cc1	TDP1 cell noCPT inconclusive (no result: IL-1B inflam inh, uPA surface inh, HT1080 IDH1KD tx, HT1080-NT tox)
COc1ccc(C2(O)CN(c3ccccc3)C3=[N+]2CCS3)cc1OC (configuration not stated)	none
